# Records with an inconclusive call do not appear. Calls of active or inactive are those of the source. How the source made its calls, unless noted: active means hit-call score of the fitted dose curve at least 0.9, where 1 is the maximum; inconclusive means response in the unintended direction; inactive means score below 0.9.
# Key:
# [1] = Tanguay_ZF_120hpf_OTIC_legacy: (Legacy) Oregon State University Tanguay Lab 120 Hour Post-fertilization zebrafish Assay for Otic Vesicle Malformation (AID 2283639)
# Method in brief: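 Brightfield scoring at 120 hpf, binary present/absent; DMSO negative control, 5uM trimethyltin chloride positive control. Static exposure at 28C, final DMSO 0.64% (vol/vol). Dead embryos not scored for malformation.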
# [2] = Tanguay_ZF_120hpf_PE_legacy: (Legacy) Oregon State University Tanguay Lab 120 Hour Post-fertilization zebrafish Assay for Pericardial Edema (AID 2283640)
# Method in brief: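 Scoring was binary, by brightfield microscopy at 120 hpf, and skipped where mortality occurred. Wild-type embryos were kept under sealed, foil-covered static exposure at 28C in 0.64% (vol/vol) DMSO.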
# [3] = Tanguay_ZF_120hpf_BRAI_legacy: (Legacy) Oregon State University Tanguay Lab 120 Hour Post-fertilization zebrafish Assay for Brain Malformation (AID 2283641)
# Method in brief: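 Binary brightfield scoring of brain malformation at 120 hpf in Tropical 5D larvae held under static exposure at 28C (0.64% v/v DMSO), non-mortality endpoints skipped if dead. Positive control: 5uM trimethyltin chloride; fit versus DMSO.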
# [4] = Tanguay_ZF_120hpf_SOMI_legacy: (Legacy) Oregon State University Tanguay Lab 120 Hour Post-fertilization zebrafish Assay for Somite Malformation (AID 2283647)
# Method in brief: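 Binary somite-defect scoring at 120 hpf, omitted for embryos that died, in wild-type (Tropical 5D) zebrafish with chorion removed by pronase at 4 hpf; static exposure began 6 hpf, single embryos per well, 28C, 0.64% DMSO; fitted positive versus DMSO.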
# [5] = Tanguay_ZF_120hpf_PFIN_legacy: (Legacy) Oregon State University Tanguay Lab 120 Hour Post-fertilization zebrafish Assay for Pectoral Fin Malformation (AID 2283648);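 further: each larva judged yes or no for fin defect by brightfield with dead larvae skipped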
# Method in brief: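 Scoring of pectoral fin malformation was binary, made at 120 hpf on larvae exposed statically from 6 hpf after enzymatic chorion removal. Activity was fitted upward relative to DMSO controls at 0.64% (vol/vol).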
# [6] = Tanguay_ZF_120hpf_CFIN_legacy: (Legacy) Oregon State University Tanguay Lab 120 Hour Post-fertilization zebrafish Assay for Caudal Fin Malformation (AID 2283649)
# Method in brief: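 Binary brightfield scoring of caudal fin defects at 120 hpf after static, light-shielded exposure at 28C from 6 hpf. Tropical 5D embryos, chorion removed with pronase at 4 hpf, final DMSO 0.64%.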
# [7] = Tanguay_ZF_120hpf_PIG_legacy: (Legacy) Oregon State University Tanguay Lab 120 Hour Post-fertilization zebrafish Assay for Pigmentation Malformation (AID 2283650)
# Method in brief: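 Endpoint is incidence of abnormal pigmentation at 120 hpf in dechorionated 5D zebrafish exposed singly from 6 hpf at 28C, DMSO vehicle at 0.64%. Embryos dying by 24 or 120 hpf are excluded from scoring.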
# [8] = Tanguay_ZF_120hpf_CIRC_legacy: (Legacy) Oregon State University Tanguay Lab 120 Hour Post-fertilization zebrafish Assay for Circulatory Malformation (AID 2283651)
# Method in brief: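 Static exposure, 6–120 hpf, 28C, sealed and dark; one dechorionated 5D embryo/well; DMSO 0.64% v/v final. Binary circulation endpoint by brightfield; dead embryos not scored.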
# [9] = Tanguay_ZF_120hpf_SWIM_legacy: (Legacy) Oregon State University Tanguay Lab 120 Hour Post-fertilization zebrafish Assay for Swim Bladder Malformation (AID 2283654);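 further: swim bladder malformation in each larva scored yes or no under brightfield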
# Method in brief: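 Static waterborne exposure of single dechorionated Tropical 5D zebrafish embryos, 6–120 hpf, 28C, 0.64% DMSO final. Read-out: swim bladder malformation, present/absent, relative to DMSO negative control; trimethyltin chloride 5uM served as positive control.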
# [10] = Tanguay_ZF_120hpf_TRUN_legacy: (Legacy) Oregon State University Tanguay Lab 120 Hour Post-fertilization zebrafish Assay for Truncated Body (AID 2283655)
# Method in brief: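 Binary presence/absence of truncated body is recorded at 120 hpf by brightfield, with non-mortality endpoints skipped after death. Exposure is static from 6 hpf in sealed dark plates at 28C, using dechorionated wild-type zebrafish, 0.64% DMSO.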
# [11] = Tanguay_ZF_120hpf_NC_legacy: (Legacy) Oregon State University Tanguay Lab 120 Hour Post-fertilization zebrafish Assay for Notochord and Tail Malformation (AID 2283656)
# Method in brief: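 Binary notochord-distortion calls, made by brightfield inspection, form the read-out; activity is fitted in the positive direction against DMSO. Exposure ran statically from 6 to 120 hpf at 28C with 0.64% DMSO.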
# [12] = read-out: solute carrier (SLC22A6), SLC22A6 (gene 9356); assay: LTEA_HepaRG_SLC22A6: Life Technologies and Expression Analysis (LTEA) Assay for solute carrier (SLC22A6) using HepaRG (AID 2283653; active means hit-call score of the fitted dose curve at least 0.9, where 1 is the maximum; inactive means score below 0.9); settings: mRNA level, 48 h; actives raise or lower the signal
# Method in brief: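 SLC22A6 transcript was measured by TaqMan qRT-PCR, normalized to three housekeeping genes, after 48 h duplicate exposure of HepaRG cells (100 uM top, half-log steps, 0.5% DMSO); bidirectional fit against vehicle.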
# [13] = read-out: solute carrier (SLC10A1), SLC10A1 (gene 6554); assay: LTEA_HepaRG_SLC10A1: Life Technologies and Expression Analysis (LTEA) Assay for solute carrier (SLC10A1) using HepaRG (AID 2283657; active means hit-call score of the fitted dose curve at least 0.9, where 1 is the maximum; inactive means score below 0.9); settings: mRNA level, 48 h; actives raise or lower the signal
# Method in brief: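 Cryopreserved HepaRG cells are thawed, plated and cultured 48 h; medium is then switched to serum-free induction medium and chemicals added (8 points, max 100 uM, 0.5% DMSO). After 48 h, RNA is isolated and SLC10A1 quantified by qRT-PCR.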
# [14] = read-out: matrix metalloproteinase-1 (MMP1), MMP1 (gene 4312); assay: LTEA_HepaRG_MMP1: Life Technologies and Expression Analysis (LTEA) Assay for matrix metalloproteinase-1 (MMP1) using HepaRG (AID 2283658; active means hit-call score of the fitted dose curve at least 0.9, where 1 is the maximum; inactive means score below 0.9); settings: mRNA level, 48 h; actives raise or lower the signal
# Method in brief: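 qRT-PCR (TaqMan, Fluidigm arrays) of MMP1 transcript, normalized against three housekeeping genes and fitted in both directions relative to 0.5% DMSO vehicle. Human HepaRG cultures received duplicate 48 h exposures across 8 points, highest 100 uM with half-log steps.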
# [15] = test system: Thyroperoxidase (TPO), gene 54314; assay: CCTE_Simmons_AUR_rTPO: CCTE's Amplex UltraRed Assay for Thyroperoxidase (TPO) Inhibition, Simmons Lab (AID 2283662);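 on AC50: potency for loss of signal meaning inhibition of peroxidase activity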
# Method in brief: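 Endpoint is decreased Amplex UltraRed fluorescence after a 30-min, 37C reaction of rat thyroid microsomes with 300 uM H2O2. Eight test concentrations (5 nM–87.5 uM final) in 0.5% DMSO, three biological replicates each.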
# [16] = read-out: ABC Transporter (ABCB1), ABCB1 (gene 5243); assay: CLD_ABCB1_6hr: CellzDirect (CLD) Gene Expression Assay for ABC Transporter (ABCB1) at 6 hours (AID 2283659);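 further: hits raise ABCB1 transcript above the DMSO vehicle baseline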
# Method in brief: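 ABCB1 transcript measured by quantitative nuclease protection assay, chemiluminescent read-out, 6 h after dosing human hepatocyte cultures (0.2% DMSO vehicle, daily redosing). Activity fitted as increase over DMSO baseline; cytotoxicity flagged by phase-contrast morphology.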
# [17] = read-out: Broad substrate specificity ATP-binding cassette transporter ABCG2 (Homo sapiens) (UniProt Q9UNQ0); assay: CLD_ABCG2_6hr: CellzDirect (CLD) Gene Expression Assay for ABC Transporter (ABCG2) at 6 hours (AID 2283660)
# Method in brief: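 ABCG2 mRNA induction measured by qNPA chemiluminescence in human primary hepatocyte cultures, 6 h post-dose. Chemicals tested at several concentrations against a 0.2% DMSO vehicle; positive-direction fit relative to DMSO.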
# [18] = read-out: xenobiotic metabolism (CYP1A1), CYP1A1 (gene 1543); assay: CLD_CYP1A1_6hr: CellzDirect (CLD) Gene Expression Assay for xenobiotic metabolism (CYP1A1) at 6 hours (AID 2283661)
# Method in brief: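 Read-out 6 h post-dose: qNPA chemiluminescent quantitation of transcript induction against 0.2% DMSO. Cells were cultured primary human hepatocytes from two separate donor preparations; phase-contrast morphology annotated apparent cytotoxicity.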
# [19] = read-out: xenobiotic metabolism (CYP1A2), CYP1A2 (gene 1544); assay: CLD_CYP1A2_6hr: CellzDirect (CLD) Gene Expression Assay for xenobiotic metabolism (CYP1A2) at 6 hours (AID 2283663)
# Method in brief: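 mRNA levels quantified by quantitative nuclease protection assay with chemiluminescence, 6 h after dosing human primary hepatocyte cultures (two donors) across several concentrations, vehicle 0.2% DMSO. Induction fitted upward versus DMSO; phase-contrast cytotoxicity annotated.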
# [20] = read-out: xenobiotic metabolism (CYP2C9), CYP2C9 (gene 1559); assay: CLD_CYP2C9_6hr: CellzDirect (CLD) Gene Expression Assay for xenobiotic metabolism (CYP2C9) at 6 hours (AID 2283664)
# Method in brief: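 Readout is qNPA chemiluminescence of CYP2C9 mRNA, taken 6 h after dosing of cultured human liver primary cells at several concentrations. Activity is the increase over 0.2% DMSO baseline. Morphology-based cytotoxicity flagged yes/no.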
# Broad substrate specificity ATP-binding cassette transporter ABCG2 (Homo sapiens), sequence (Q9UNQ0 whole entry, looked up): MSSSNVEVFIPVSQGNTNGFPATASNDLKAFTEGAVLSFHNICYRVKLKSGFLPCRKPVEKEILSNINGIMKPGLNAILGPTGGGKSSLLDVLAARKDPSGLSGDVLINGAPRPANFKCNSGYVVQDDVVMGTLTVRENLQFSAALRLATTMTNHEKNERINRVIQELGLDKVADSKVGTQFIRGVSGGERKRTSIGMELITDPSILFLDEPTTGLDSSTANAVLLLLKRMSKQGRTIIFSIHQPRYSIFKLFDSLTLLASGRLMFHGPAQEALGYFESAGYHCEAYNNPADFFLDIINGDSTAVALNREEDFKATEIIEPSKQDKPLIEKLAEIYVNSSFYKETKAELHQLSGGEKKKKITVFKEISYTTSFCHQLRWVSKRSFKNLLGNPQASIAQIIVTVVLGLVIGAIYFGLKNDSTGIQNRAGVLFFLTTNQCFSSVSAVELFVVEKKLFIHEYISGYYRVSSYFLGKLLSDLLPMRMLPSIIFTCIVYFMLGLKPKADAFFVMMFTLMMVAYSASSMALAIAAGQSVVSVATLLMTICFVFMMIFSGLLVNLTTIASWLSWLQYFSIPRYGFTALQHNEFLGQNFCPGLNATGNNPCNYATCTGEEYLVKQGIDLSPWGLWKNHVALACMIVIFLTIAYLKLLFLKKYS
compound,measurement,setting,value
O=C(N[C@H]1CN2CCC1CC2)c1cc2ccoc2cn1,outcome,[1],inactive
same,outcome,[2],inactive
same,outcome,[3],inactive
same,outcome,[4],inactive
same,outcome,[5],inactive
same,outcome,[6],inactive
same,outcome,[7],inactive
same,outcome,[8],inactive
same,outcome,[9],inactive
same,outcome,[10],inactive
ClC1=C(Cl)[C@]2(Cl)[C@@H]3[C@@H]4C[C@@H]([C@H]5O[C@@H]45)[C@@H]3[C@@]1(Cl)C2(Cl)Cl,outcome,[1],inactive
same,outcome,[2],inactive
same,outcome,[3],inactive
same,outcome,[4],inactive
same,outcome,[6],inactive
same,outcome,[9],inactive
c1cc2ccc3cccc4ccc(c1)c2c34,outcome,[1],inactive
same,outcome,[2],inactive
same,outcome,[3],inactive
same,outcome,[6],inactive
same,outcome,[7],inactive
same,outcome,[8],inactive
same,outcome,[9],inactive
same,outcome,[10],inactive
same,outcome,[11],inactive
CC#Cc1cc(C)nc(Nc2ccccc2)n1,outcome,[3],inactive
same,outcome,[4],inactive
same,outcome,[6],inactive
same,outcome,[7],inactive
same,outcome,[8],inactive
same,outcome,[9],inactive
O=C(NC(=O)c1cc(F)c(F)cc1Cl)Nc1cc(F)ccc1N1CCC(C(=O)O)CC1,outcome,[1],inactive
same,outcome,[2],inactive
same,outcome,[4],inactive
same,outcome,[5],inactive
same,outcome,[6],inactive
same,outcome,[7],inactive
same,outcome,[8],inactive
same,outcome,[9],inactive
same,outcome,[10],inactive
CCCN(CCC)N=O,outcome,[2],inactive
same,outcome,[4],inactive
same,outcome,[6],inactive
same,outcome,[7],inactive
same,outcome,[8],inactive
same,outcome,[9],inactive
same,outcome,[10],inactive
CCCCCCOC(=O)c1ccccc1C(=O)OCCCCCC,outcome,[2],inactive
same,outcome,[3],inactive
same,outcome,[4],inactive
same,outcome,[7],inactive
same,outcome,[8],inactive
same,outcome,[10],inactive
same,outcome,[11],inactive
Clc1ccc(Cl)cc1,outcome,[1],inactive
same,outcome,[2],inactive
same,outcome,[4],inactive
same,outcome,[6],inactive
same,outcome,[7],inactive
same,outcome,[8],inactive
same,outcome,[12],inactive
same,outcome,[10],inactive
same,outcome,[11],inactive
same,outcome,[13],inactive
same,outcome,[14],inactive
O=C(O)C(F)(F)C(F)(F)C(F)(F)C(F)(F)C(F)(F)F,outcome,[1],inactive
same,outcome,[2],inactive
same,outcome,[3],inactive
same,outcome,[6],inactive
same,outcome,[7],inactive
same,outcome,[8],inactive
same,outcome,[9],inactive
same,outcome,[10],inactive
C1CC2OC2CC1C1CO1 (stereo not given),outcome,[1],inactive
same,outcome,[4],inactive
same,outcome,[6],inactive
same,outcome,[7],inactive
same,outcome,[8],inactive
same,outcome,[9],inactive
same,outcome,[10],inactive
same,outcome,[11],inactive
O=C(O)C(F)(F)C(F)(F)C(F)(F)C(F)(F)C(F)(F)C(F)(F)C(F)(F)C(F)(F)C(F)(F)F,outcome,[1],inactive
same,outcome,[3],inactive
same,outcome,[4],inactive
same,outcome,[6],inactive
same,outcome,[7],inactive
same,outcome,[8],inactive
same,outcome,[12],inactive
same,outcome,[9],inactive
same,outcome,[10],inactive
same,AC50,[13],23.3 µM (active)
same,AC50,[14],72.2 µM (active)
same,AC50,[15],22.7 µM (active)
CCCCCCCCCC[N+](C)(C)CCCCCCCCCC,outcome,[1],inactive
same,outcome,[2],inactive
same,outcome,[3],inactive
same,outcome,[6],inactive
same,outcome,[8],inactive
same,outcome,[9],inactive
same,outcome,[10],inactive
same,AC50,[15],43.8 µM (active)
N#Cc1ccc(N(CC(N)=O)CC(F)(F)F)cc1C(F)(F)F,outcome,[1],inactive
same,outcome,[2],inactive
same,outcome,[3],inactive
same,outcome,[6],inactive
same,outcome,[7],inactive
same,outcome,[9],inactive
same,outcome,[10],inactive
CN(C)c1nc(=O)n(C2CCCCC2)c(=O)n1C,outcome,[1],inactive
same,outcome,[2],inactive
same,outcome,[3],inactive
same,outcome,[6],inactive
same,outcome,[8],inactive
same,outcome,[10],inactive
same,outcome,[16],inactive
same,outcome,[17],inactive
same,outcome,[18],inactive
same,outcome,[19],inactive
same,outcome,[20],inactive
Cc1cc(O)ccc1Cl,outcome,[1],inactive
same,outcome,[2],inactive
same,outcome,[6],inactive
same,outcome,[7],inactive
same,outcome,[8],inactive
same,outcome,[10],inactive
same,outcome,[11],inactive
CC(C)(c1ccccc1)c1ccc(O)cc1,outcome,[1],inactive
same,outcome,[2],inactive
same,outcome,[4],inactive
same,outcome,[6],inactive
same,outcome,[7],inactive
same,outcome,[8],inactive
same,outcome,[9],inactive
same,AC50,[15],3.55 µM (active)
Clc1ccc(C(Cl)(Cl)Cl)cc1,outcome,[2],inactive
same,outcome,[4],inactive
same,outcome,[7],inactive
same,outcome,[9],inactive
same,outcome,[10],inactive
same,outcome,[15],inactive
